Structures are written as SMILES. Results filed as inconclusive are left out. A call without a number means that no potency is given here. Activity calls are given as the source filed them. Calls follow the shape of the dose curve; as a rule, active = well fitted cell-killing curve with a large enough effect in the repeat runs; inconclusive = weak or mixed curves, or effect the other way; inactive = flat fitted curve, though single readings scatter.

From PubChem BioAssay (Tox21) come the findings set out here.

The nature of this assay: qHTS RealTime-Glo MT Cell Viability Assay in HepG2 cells - 0 hour (AID 1224889). Also: nearly all actives have a fitted effect of over 50% in size. As to conditions: RealTime-Glo luminescence; series mostly up to 76.8 µM. The text has this: U.S. Tox21 Program National Center for Advancing Translational Sciences [NCATS] NIH Chemical Genomics Center [NCGC] U.S. Environmental Protection Agency [EPA] National Institutes of Environmental Health Sciences [NIEHS] National Toxicology Program [NTP] U.S. Food and Drug Administration [FDA] Tox21 Assay Overview: Measure of cell viability is critical in the cell-base assay. Analysis of cell viability is necessary for the characterization of cell responses to cytotoxic drugs and environmental stress. A RealTime-Glo MT Cell Viability Assay to monitor cell viability in real time of continues cell culture during 40 hours of compound treatment was used to screen Tox21 10K library compounds in HepG2 cells. The RealTime-Glo MT Cell Viability Assay is a nonlytic, homogeneous, bioluminescent method to measure cell viability in real time using a simple, plate-based method. The assay involves adding NanoLuc luciferase and a cell-permeant prosubstrate to cells in culture. Viable cells reduce the proprietary prosubstrate to generate a substrate for NanoLuc luciferase. This substrate diffuses from cells into the surrounding culture medium, where it is rapidly used by the NanoLuc Enzyme to produce a luminescent signal. The signal correlates with the number of viable cells, making the assay well suited for cytotoxicity studies.
Tox21 Assay Protocol Summary: The mixture of HepG2 cell suspension and reagents were dispensed at 600cells/6 ul/well in 1536-well tissue culture treated black solid bottom plates using a Multidrop dispenser. After the assay plates were incubated at a 37 C/5% CO2 incubator for 5 hours, 23 nL of compounds dissolved in DMSO, positive and negative controls was transferred to the assay plate by a pintool work station. The plates were incubated at 37 C for 40 hours. The luminescence intensity were measured at 0h, 8h, 16h, 24h, 32h and 40h time points using ViewLux plate reader during compound treatment.
A general note: In qHTS, concentration-response curves come from the screen itself.
As for `CC(C)(C#N)Nc1nc(Cl)nc(NC2CC2)n1`, the Potency result was “inactive”.

Take `CCCC(C)C(=O)OCC` (stereo not given): the Potency result was “inactive”.

For `OCCc1ccccn1`, the Potency entry is “inactive”.

For the compound `Clc1cc(Cl)cc(Cl)c1`, the Potency entry is “inactive”.

`COc1cc(C)nc(-n2nc(C)cc2OC)n1`: the Potency result is “inactive”.

With `CC1(C)[C@@H]2CC[C@@]1(C)[C@H](O)C2`, the Potency result was “inactive”.

For `Cc1cc(C)c(N=Nc2c(O)c(S(=O)(=O)O)cc3cc(S(=O)(=O)O)ccc23)cc1C`, the activity change, negative = cytotoxicity was 4.39% [at 6.97 µM] (inactive).

For `CCC(C)(CCCC(C)C)OC(C)=O` (stereo not given), the Potency entry is “inactive”.

As to `CN1CCC(=C2c3ccccc3CCc3cccnc32)CC1`, the Potency result was “inactive”.

In the case of `C[N+](C)(CCOc1ccccc1)Cc1cccs1`, the Potency result is “inactive”.

Regarding `CCCCCCCCCCCCSC`, the Potency entry was “inactive”.

In the case of `C[N+]12CCC(CC1)C(OC(=O)C(O)(c1ccccc1)c1ccccc1)C2` (stereo not given), the Potency entry was “inactive”.

`NCCCC[C@H](N[C@@H](CCc1ccccc1)C(=O)O)C(=O)N1CCC[C@H]1C(=O)O`: the Potency entry is “inactive”.

As to `CO[C@@]1(NC(=O)C(C(=O)O)c2ccc(O)cc2)C(=O)N2C(C(=O)O)=C(CSc3nnnn3C)CO[C@@H]21` (stereo not given in full), the Potency entry was “inactive”.

Regarding `CNCC(O)c1ccc(O)c(O)c1` (stereo not given), the Potency result is “inactive”.

`C=C[Si](OC(C)=O)(OC(C)=O)OC(C)=O`: the Potency result was “inactive”.

Consider `CCN(C=O)CC`, for which the Potency result was “inactive”.

With `C=CCCCCCCCCC(=O)OCC`, the Potency entry is “inactive”.

Turning to `CC(C)(N)C#N`, the Potency entry is “inactive”.

Turning to `N[C@@H](CCC(=O)O)C(=O)O`, the Potency entry is “inactive”.

On to `CCCCc1ccc2c(n1)[C@@H](c1ccc(OC)cc1C[C@H](C)C(=O)O)[C@H](C(=O)O)[C@H]2c1ccc2c(c1)OCO2`, for which the Potency entry is “inactive”.

Turning to `c1ccc(CCc2ccccc2)cc1`, the Potency entry was “inactive”.

On to `CCOC(=O)CCC(=O)OCC`, for which the Potency entry is “inactive”.

`CCOC(=O)OC(C)OC1=C(C(=O)Nc2ccccn2)N(C)S(=O)(=O)c2ccccc21` (stereo not given): the Potency result was “inactive”.

For the compound `CCOc1c(N2CCOCC2)cnn(C)c1=O`, the Potency entry was “inactive”.

As to `CCCCOCCOC(=O)COc1cc(Cl)c(Cl)cc1Cl`, the Potency result was “inactive”.

For the compound `c1ccc2sc(SN3CCOCC3)nc2c1`, the Potency result was “inactive”.

For `CN(C)CCCCCCN(C)C`, the Potency entry was “inactive”.

As for `C[N+]1(C)CCCC(OC(=O)C(O)(c2ccccc2)c2ccccc2)C1` (stereo not given), the Potency entry is “inactive”.

Take `CC(C)NNC(=O)c1ccncc1`: the Potency result is “inactive”.

Take `CCC1C(=O)OCC1Cc1cncn1C` (stereo not given): the Potency result was “inactive”.

For `Cc1ccc(C(=O)c2ccc(CC(=O)O)n2C)cc1`, the Potency entry is “inactive”.

`C=C(C)C(=O)OCCOCCOCCOCCOC(=O)C(=C)C`: the Potency result is “inactive”.

Turning to `CN(C)[C@@H]1C(=O)C(C(=O)NCN2CCCC2)=C(O)[C@@]2(O)C(=O)C3=C(O)c4c(O)cccc4[C@@](C)(O)C3C[C@@H]12` (stereo not given in full), the Potency result was “inactive”.

For `COC(=O)Nc1ccc(Cl)c(Cl)c1`, the Potency result was “inactive”.

Consider `O=C1CCCCCCCCCCCCCCO1`, for which the Potency entry is “inactive”.

Take `COc1c(N2CCNC(C)C2)c(F)cc2c(=O)c(C(=O)O)cn(C3CC3)c12` (stereo not given): the Potency entry was “inactive”.

For the compound `CCCCCCCC1CCCC1=O` (stereo not given), the Potency entry is “inactive”.

For the compound `CC[C@H]1OC(=O)[C@H](C)[C@@H](O[C@H]2C[C@@](C)(OC)[C@@H](O)[C@H](C)O2)[C@H](C)[C@@H](O[C@@H]2O[C@H](C)C[C@H](N(C)C)[C@H]2O)[C@](C)(OC)C[C@@H](C)C(=O)[C@H](C)[C@@H](O)[C@]1(C)O`, the Potency result was “inactive”.

`CCN1C=CN(C)C1C` (stereo not given): the Potency entry was “inactive”.
